Test results reported in PubChem BioAssay (NCI).
Where “and” joins values, the source holds several entries; their conditions need not be identical. Equal entries are not always repeated. About 79,000 compounds went through this panel and 15% of them were active in at least one assay; those are over-represented in the sample as a whole. A structure can be active in one record and inactive in another. Calls of active or inactive are those of the source. Rule as the data show it: active = growth inhibition above about 70%; inactive = the rest.

Tests used:
[1] = NCI Yeast Anticancer Drug Screen. Data for the rad52 strain (AID 147);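 also: 0% = growth of vehicle-treated control cultures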; settings: S. cerevisiae rad52 mutant growth inhibition, stronger effect = higher value
Summary of the method: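 Vehicle-treated cultures served as the reference for growth inhibition of compound-exposed yeast bearing a DNA repair mutation.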

[2] = NCI Yeast Anticancer Drug Screen. Data for the wt1 strain (AID 149);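 also: 0% = growth of vehicle-treated wt1 cultures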; settings: S. cerevisiae wt1 strain (SPY 50644) growth inhibition, stronger effect = higher value
Summary of the method: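 Yeast wt1 strain exposed to compounds; growth inhibition measured relative to vehicle-treated controls.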

[3] = NCI Yeast Anticancer Drug Screen. Data for the rad50EPP+ strain (AID 151);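 also: 0% = growth of vehicle-treated control cultures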; settings: S. cerevisiae rad50 mutant strain, stronger effect = higher value
Summary of the method: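 In this screen, rad50EPP+ yeast were exposed to compounds. Growth inhibition was scored against vehicle-treated controls.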

[4] = NCI Yeast Anticancer Drug Screen. Data for the mgt1 strain (AID 153); settings: S. cerevisiae mgt1 mutant growth inhibition, stronger effect = higher value
Summary of the method: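 mgt1 strain exposed; growth vs vehicle control recorded as inhibition.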

[5] = NCI Yeast Anticancer Drug Screen. Data for the rad50 strain (AID 155);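 also: 0% = growth of vehicle-only cultures of the same strain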; settings: S. cerevisiae rad50 strain growth inhibition, stronger effect = higher value
Summary of the method: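 Yeast carrying a defined DNA repair defect were exposed to test compounds, and growth was compared with vehicle-treated controls to give percent inhibition.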

[6] = NCI Yeast Anticancer Drug Screen. Data for the mec2-1 strain (AID 157); settings: S. cerevisiae mec2-1 strain, stronger effect = higher value
Summary of the method: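 Vehicle-treated cultures served as reference for growth inhibition of compound-exposed mec2-1 yeast.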

[7] = NCI Yeast Anticancer Drug Screen. Data for the rad14 strain (AID 159);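 also: 0% = growth of vehicle-treated control cultures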; settings: S. cerevisiae rad14 strain growth inhibition, stronger effect = higher value
Summary of the method: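 Yeast cells carrying a defined DNA-repair defect were exposed to compounds, and growth inhibition was calculated relative to vehicle-treated control cultures.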

[8] = NCI Yeast Anticancer Drug Screen. Data for the sgs1 mgt1 strain (AID 161);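 also: 0% = growth of cultures given vehicle only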; settings: S. cerevisiae sgs1 mgt1 strain, stronger effect = higher value
Summary of the method: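 Inhibition of yeast growth, normalised to vehicle-treated controls, is reported for a strain bearing genetic alterations in DNA damage repair.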

[9] = NCI Yeast Anticancer Drug Screen. Data for the CLN2oe strain (AID 163);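 also: 0% = growth of vehicle-only control cultures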; settings: S. cerevisiae CLN2oe strain, stronger effect = higher value
Summary of the method: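 Inhibition relative to vehicle-treated yeast is reported. Cells: strain with genetic alteration in cell-cycle control, grown with compound.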

[10] = NCI Yeast Anticancer Drug Screen. Data for the cln2 rad14 strain (AID 165);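 also: 0% = growth equal to vehicle treated cultures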; settings: S. cerevisiae cln2 rad14 strain, stronger effect = higher value
Summary of the method: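 Each compound was tested on cln2 rad14 yeast. Inhibition of growth was calculated against vehicle-exposed controls.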

[11] = NCI Yeast Anticancer Drug Screen. Data for the bub3 strain (AID 167); settings: S. cerevisiae bub3 mutant strain, stronger effect = higher value
Summary of the method: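 Compounds were applied to a genetically altered yeast strain carrying a cell-cycle control defect. Growth inhibition was scored against vehicle-treated controls.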

[12] = NCI Yeast Anticancer Drug Screen. Data for the wt2 strain (AID 169);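 also: 0% = growth of vehicle-treated yeast cultures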; settings: S. cerevisiae wt2 strain growth inhibition, stronger effect = higher value
Summary of the method: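 Inhibition of yeast growth was determined after compound treatment, normalised to controls receiving only vehicle.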

[13] = NCI Yeast Anticancer Drug Screen. Data for the mlh1 strain (AID 171);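 also: 0% = growth of vehicle-treated control cultures of the same strain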; settings: S. cerevisiae mlh1 strain growth inhibition, stronger effect = higher value
Summary of the method: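 Vehicle-normalised growth inhibition of a repair- or checkpoint-altered yeast strain following compound treatment.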

[14] = NCI Yeast Anticancer Drug Screen. Data for the sgs1 strain (AID 173);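 also: 0% = growth of vehicle-only control cultures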; settings: S. cerevisiae sgs1 mutant, stronger effect = higher value
Summary of the method: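 Screen format: yeast with repair or checkpoint alterations, compound exposure, growth read relative to vehicle.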

[15] = NCI Yeast Anticancer Drug Screen. Data for the mlh1 rad18 strain (AID 175); settings: S. cerevisiae mlh1 rad18 strain growth inhibition, stronger effect = higher value
Summary of the method: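 Vehicle-treated cultures served as the reference for growth inhibition in a yeast strain carrying DNA damage repair alterations exposed to each compound.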

[16] = NCI Yeast Anticancer Drug Screen. Data for the rad18 strain (AID 177); settings: S. cerevisiae rad18 mutant growth inhibition, stronger effect = higher value
Summary of the method: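 Test articles were incubated with altered yeast defective in DNA damage repair. Results are given as inhibition of growth versus vehicle.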

[17] = at 5.0 µM (retest, dose inferred, filed as 0.5)
[18] = at 50.0 µM (retest, dose inferred, filed as 5.0)

Measured: growth inhibition

COc1ccc2c(c1)n([O-])c1ccccc1[n+]2=O
inactive: [1]; at 1.2 µM 16% | [1]; at 3.7 µM 48% | [2]; at 1.2 µM 0% | [2]; at 3.7 µM 2% | [2]; at 11.0 µM 9% | [2]; at 33.0 µM 24% | [2]; at 100.0 µM 69% | [3]; at 1.2 µM 34% | [4]; at 1.2 µM -1% | [4]; at 3.7 µM 2% | [4]; at 11.0 µM 9% | [4]; at 33.0 µM 33% | [5]; at 1.2 µM 18% | [5]; at 3.7 µM 33% | [5]; at 50.0 µM -18.6% | [6]; at 1.2 µM 3% | [6]; at 3.7 µM 7% | [6]; [17] 15% and 27% | [6]; at 11.0 µM 19% | [6]; at 33.0 µM 50% | [6]; at 50.0 µM 50.2% | [7]; at 1.2 µM 6% | [7]; at 3.7 µM 12% | [7]; at 11.0 µM 25% | [7]; at 33.0 µM 56% | [8]; at 50.0 µM -13.2% | [9]; at 1.2 µM -4% | [9]; at 3.7 µM -7% | [9]; at 11.0 µM -2% | [9]; at 33.0 µM 25% | [10]; [17] 6% and 22% | [11]; at 1.2 µM 3% | [11]; at 3.7 µM 4% | [11]; [17] 6% and 10% | [11]; at 11.0 µM 14% | [11]; at 33.0 µM 60% | [12]; at 1.2 µM -2% | [12]; at 3.7 µM 11% | [12]; at 11.0 µM 11% | [12]; at 33.0 µM 26% | [13]; at 1.2 µM 0% | [13]; at 3.7 µM 3% | [13]; at 11.0 µM 12% | [13]; at 33.0 µM 38% | [14]; at 1.2 µM 5% | [14]; at 3.7 µM 18% | [14]; at 11.0 µM 41% | [15]; at 50.0 µM 6.8% | [16]; at 1.2 µM 39%
5% (inactive) and 73% (active): [8]; [17]
17% (inactive) and 81% (active): [15]; [17]
active: [1]; at 11.0 µM 86% | [1]; at 33.0 µM 95% | [1]; at 100.0 µM 97% | [3]; at 3.7 µM 72% | [3]; at 11.0 µM 93% | [3]; at 33.0 µM 97% | [3]; at 100.0 µM 98% | [4]; at 100.0 µM 88% | [5]; at 11.0 µM 91% | [5]; at 33.0 µM 95% | [5]; [18] 95% and 98% | [5]; at 100.0 µM 98% | [6]; [18] 75% and 99% | [6]; at 100.0 µM 93% | [7]; at 100.0 µM 95% | [8]; [18] 71% and 99% | [9]; at 100.0 µM 75% | [10]; [18] 90% and 97% | [10]; at 50.0 µM 96.3% | [11]; [18] 85% and 99% | [11]; at 50.0 µM 95.3% | [11]; at 100.0 µM 91% | [12]; at 100.0 µM 77% | [13]; at 100.0 µM 90% | [14]; at 33.0 µM 76% | [14]; at 100.0 µM 95% | [15]; [18] 93% and 98% | [16]; at 3.7 µM 75% | [16]; at 11.0 µM 93% | [16]; at 33.0 µM 97% | [16]; at 100.0 µM 96%
66% (inactive) and 91% (active): [5]; [17]
